# Source: PubChem (National Center for Advancing Translational Sciences (NCATS))
# The list is not random: actives were taken first. Their share in the collection is about 3.6%.
# HepG2 tox – HepG2 cytotoxicity, counter-screen for TGF-b inhibitors; HepG2 CAGA-GFP viability, ATP luminescence, 18 h; Potency, µM (top dose mostly 46.1 µM), usual class: cytotoxic; hit rate 0.76% among 410,000
#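 HepG2 CAGA-GFP cells (1000/well, DMEM with 1% FBS) received compound, then TGF-beta at 500 pg/mL final, and were incubated 18 hours at 37 degrees C. Viability was read by CellTiter-Glo luminescence. Media-only wells were set as complete cell-killing and DMSO as no toxicity.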
# Nrf2 block – Nrf2 pathway inhibition; A549 ARE-Fluc reporter, luciferase luminescence, 18-24 h; Potency, µM (top dose mostly 46 µM), hits mostly inhibitors; hit rate 2.1% among 360,000; AID 504444; also: nearly all actives have a fitted effect of over 60% in size
#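 A549 ARE_Fluc cells, 5000/well, 5% FBS OPTI-MEM; compounds in dose-response, 18-24 h at 37 °C/5% CO2; CellTiter-Fluor viability read (Ex 405/Em 525), then BugLite luciferase luminescence = Nrf2 activity.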
# Nrf2 ARE act – activators of Nrf2 (ARE) signaling | hit rate 0.31% among 410,000 | AREc32 ARE-luciferase reporter (MCF7-derived line), luminescence, 24 h | Potency, µM (top dose mostly 46.1 µM), most hits filed as activators | AID 624171; also: nearly all actives have a fitted effect of over 65% in size
#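 For detection, Steady-Glo was added and plates sat 30 min at RT; before that, AREc32_Fluc cells grown overnight in OPTI-MEM/5% FBS had been treated with 23 nL compound for 24 hr at 37 deg C.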
# A549 viability – kills or reduces viability of A549 cells in Nrf2 counter-screen. A549 ARE-Fluc cells, CellTiter-Fluor viability, 18-24 h. hit rate 0.16% among 390,000. Potency, µM (series often up to 46 µM), most hits filed as inhibitors
#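 Cytotoxicity counterscreen: CellTiter-Fluor fluorescence was measured in A549 ARE_Fluc cells after 18-24 h of compound exposure in a concentration series. The subsequent BugLite luminescent read reports ARE-luciferase activity.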
# TGFb inhibitor – blocks TGF-b signaling; hit rate 1.2% among 410,000; Potency, µM (highest dose often 46.1 µM), usual class: inhibitors; HepG2 CAGA-GFP TGF-b/SMAD3 reporter, GFP fluorescence, 18 h; TGF-beta stimulated, 500 pg/mL final; also: nearly all actives have a fitted effect of over 65% in size
#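 HEPG2 CAGA-GFP, 1000 cells/well; 2 h settle, 37 C; cpd via pin tool; TGF-b 500 pg/mL final; 18 h, 37 C; GFP imaging ex488/em500-530; %Activity normalised to -TGF-b and +DMSO controls; CRC fit, curve class.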
# A number is an active result; n = inactive; u = inconclusive; x = not tested or not shown; [ ] = dose if it differs, or a comment. Calls follow the shape of the dose curve; as a rule, active = well fitted curve in the direction sought with a large enough effect; inconclusive = small, poorly fitted or top-dose-only effect, or another doubt; inactive = no such curve, though single readings can be large; an effect the other way counts as inactive or inconclusive.
SMILES,HepG2 tox,Nrf2 block,Nrf2 ARE act,A549 viability,TGFb inhibitor
CSc1ccc(C2NN=C(c3ccccc3)S2)cc1 (configuration not stated),n,u,5µM,n,n
COc1ccc(NC(=O)C23CC4CC(C2)CC(n2cnc(Br)n2)(C4)C3)c(C)c1,n,n,n,n,n
COCCNC(=S)N1CCN(c2nc(-c3ccc(F)cc3)cs2)CC1,n,n,n,n,u
COCCCNC(=O)CSc1nc(-c2ccccc2)[nH]c1-c1ccc(C)cc1,n,u,n,n,u
CCCN(CCC)C(=O)/C=C/c1cccc([N+](=O)[O-])c1,n,n,n,n,n
O=C(NC(NC(=S)Nc1cccc(C(=O)O)c1)C(Cl)(Cl)Cl)OCc1ccccc1 (configuration not stated),n,n,n,n,n
O=C(NCCCN=C1NS(=O)(=O)c2ccccc21)c1ccccc1Cl,n,n,n,n,n
CCOC(=O)C1CCN(S(=O)(=O)c2ccc3[nH]c4c(c3c2)CCCC4)CC1,n,n,n,n,n
Cc1[nH]c2ccccc2c1SCc1nnc(SCc2ccc(Cl)cc2)n1C,n,u,n,n,u
CC(C)(C)OC(=O)[C@H](Cc1ccccc1)NC(=O)c1[nH]cnc1C(=O)Nc1ccccc1F,11µM,x,n,x,u
O=C(NN=C1CCCCCC1)c1cccnc1,n,n,n,n,n
CC(=O)c1c(C)[nH]c(C(=O)Nc2cccc(C#N)c2)c1C,n,u,n,n,n
Cc1[nH]n2c(=O)cc(-c3ccc([N+](=O)[O-])cc3)nc2c1-c1ccccc1,n,u,n,n,u
CC(=O)CN1Cc2ccccc2/C1=N\C(=O)Nc1ccccc1,n,n,n,n,n
CC1=NN(C(N)=S)C(=O)C1N=Nc1cccc(C)c1 (configuration not stated),n,u,n,n,1.8µM
CCOC(=O)N1CCN(C(=O)CN(c2ccc(OCC)cc2)S(C)(=O)=O)CC1,n,n,n,n,n
O=C(NC1CCN(Cc2ccccc2)CC1)c1cccc(S(=O)(=O)Nc2ccc(Br)cc2)c1,n,u,n,n,u
CCOC(=O)c1sc(NC(=O)c2sccc2C)cc1C,14µM,u,n,n,n
O=C1N[C@@H](Cc2c[nH]c3ccccc23)COC(=O)[C@H](Cc2ccc(F)cc2)C/C=C\C[C@H]1CC(=O)N(CCO)Cc1ccccc1,n,25.9µM,n,u,u
Cc1cnc(Nc2nc3ccccc3o2)nc1C(=O)Nc1cccc(C(F)(F)F)c1,5.01µM,16.4µM,n,u,u
CCCCCCCCCCOC(=O)Cn1c(COc2cccc(C)c2)[n+](C)c2ccccc21,n,n,n,n,u
CC1Cc2ccccc2N1S(=O)(=O)c1nnc(NC(=O)c2ccccc2)s1 (configuration not stated),n,n,n,n,14.1µM
COc1ccccc1-n1c(SCC(=O)O)nc2c(sc(=S)n2-c2ccc(C)c(C)c2)c1=O,n,n,n,n,n
O=C/C(=C\Nc1ccccn1)c1nc2ccccc2o1,n,u,12.6µM,n,n
CCN(CC)C(=O)CSC(Nc1ccc(F)cc1)=C(C#N)C#N,n,n,n,n,n
SMILES,HepG2 tox,Nrf2 block,Nrf2 ARE act,A549 viability,TGFb inhibitor
CCOc1ccc(NC(=O)c2nc(SCc3ccccc3F)ncc2Cl)cc1,n,x,x,x,n
COc1ccc(N2C(=O)S[C@@H]3CS(=O)(=O)C[C@@H]32)cc1,n,n,n,n,n
O=C(c1ccc(Cl)cc1)N1CCN(c2ccc([N+](=O)[O-])c(NCc3cccnc3)c2)CC1,n,26µM,n,u,n
CCN(CC)C(=O)Cn1c(=O)n(CCCCCC(=O)NCc2ccccc2)c(=O)c2sccc21,n,n,n,n,n
CC(OC(=O)c1cccc([N+](=O)[O-])c1)C(=O)N1CCc2ccccc21 (configuration not stated),n,n,n,n,n
CN(CC1CCCN(CCc2cccc(C(F)(F)F)c2)C1)C(=O)c1cc2ccccc2o1 (configuration not stated),n,u,n,n,12.6µM
CCC(=O)N1N=C(c2cccs2)CC1c1ccc(OC)cc1 (configuration not stated),n,n,n,n,n
CCNc1ccc(Br)cc(C(=O)/C=C/c2ccc(Cl)cc2Cl)c1=O,n,25.9µM,u,u,n
O=C(Nc1cccc2ncccc12)c1ccc([N+](=O)[O-])o1,13µM,n,u,n,13µM
COc1ccc(C2CC(c3cccs3)=NN2S(C)(=O)=O)cc1OC (configuration not stated),n,u,n,n,n
O=[N+]([O-])c1ccccc1S(=O)(=O)NC1CCCCCCC1,n,u,n,n,n
Cc1ccc(O)c(NC(=O)c2cc(C)no2)c1,n,u,13µM,n,n
N#Cc1ccsc1NC(=O)CCS(=O)(=O)c1ccccc1,n,n,14.1µM,n,u
O=C(Nc1ccccc1O)c1ccc(C(=O)c2ccccc2)o1,n,n,13µM,n,n
CCc1cccc(C)c1NC(=S)NCCc1c(C)[nH]c2ccc(C)cc12,11µM,u,n,n,13µM
N#C/C(=C/c1ccccc1[N+](=O)[O-])c1nc(C2CC2)cs1,n,u,11µM,n,n
COc1cccc(N=c2oc3ccc(OC)cc3cc2-c2nc3ccccc3[nH]2)c1,n,u,n,13µM,n
Cc1ccc(/C=C/C(=O)c2ccccc(=O)c2O)c(C)c1,n,21µM,n,u,13µM
FC(F)(F)c1ccccc1Cc1c(-c2ccco2)nc2ccc(Cl)cn12,6.3µM,x,u,x,u
CC(C)(C)OC(=O)NCc1ccc(CNC(=O)c2[nH]cnc2C(=O)N[C@@H](Cc2ccccc2)C(=O)OC(C)(C)C)cc1,n,23µM,n,n,n
Cc1onc(-c2ccccc2Cl)c1C(=O)NCc1ccc(S(N)(=O)=O)cc1,n,n,n,n,n
CCCCS(=O)(=O)c1oc(-c2ccc(F)cc2)nc1S(=O)(=O)c1ccc(C)cc1,3.5µM,u,n,u,4.5µM
O=C(O)CC1(CC(=O)Nc2cc(C(F)(F)F)cc(C(F)(F)F)c2)CCCCC1,n,23µM,n,n,u
OC1CC2CCC(C1)N2CCCN1c2ccccc2Sc2ccc(Cl)cc21 (configuration not stated),22µM,n,n,n,u
Cc1ccc(S(=O)(=O)Nc2ccc(O)c(Sc3ncn[nH]3)c2)cc1,n,n,n,n,n
COc1ccc(Cc2c(-c3ccco3)nc3ccc(Cl)cn23)c(C)c1,n,x,u,x,22µM
CS(=O)(=O)N1CCc2cc(C(=O)Nc3ccc(C(F)(F)F)cc3)ccc21,n,u,n,u,n
CCn1ccc(=N)cc1,n,x,n,n,n
CC(Cl)OC(=O)Nc1cccc2cccnc12 (configuration not stated),n,n,x,n,u
CCN(CC(=O)Nc1c(F)cccc1F)C(=O)c1cccc(S(=O)(=O)N2CCCc3ccccc32)c1,n,26µM,n,u,n
